About 79,000 compounds went through this panel and 15% of them were active in at least one assay; those are over-represented in the sample as a whole. Unmarked numbers belong to inactive results. Calls of active or inactive are those of the source. Cut-off read from the data, not from the text of the source: active = growth inhibition above about 70%; inactive = the rest.
Legend:
[1] = NCI Yeast Anticancer Drug Screen. Data for the rad50 strain (AID 155);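 note: 0% = growth of vehicle-only cultures of the same strain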; details: S. cerevisiae rad50 strain growth inhibition, stronger effect = higher value
Procedure, shortened: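 Cells are treated with compound, grown, and their growth is then scored against vehicle-only cultures of the same repair-deficient yeast strain.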

[2] = NCI Yeast Anticancer Drug Screen. Data for the mec2-1 strain (AID 157); details: S. cerevisiae mec2-1 strain, stronger effect = higher value
Procedure, shortened: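 Growth inhibition is read against vehicle-treated controls after compound exposure of the mec2-1 yeast strain, which is defective in DNA damage repair or cell cycle control.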

[3] = NCI Yeast Anticancer Drug Screen. Data for the sgs1 mgt1 strain (AID 161);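 note: 0% = growth of cultures given vehicle only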; details: S. cerevisiae sgs1 mgt1 strain, stronger effect = higher value
Procedure, shortened: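 Yeast cells carrying a defined DNA-repair defect were exposed to test compounds. Growth inhibition was measured relative to vehicle-treated controls.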

[4] = NCI Yeast Anticancer Drug Screen. Data for the cln2 rad14 strain (AID 165);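 note: 0% = growth equal to vehicle treated cultures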; details: S. cerevisiae cln2 rad14 strain, stronger effect = higher value
Procedure, shortened: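 Growth inhibition, relative to vehicle-treated controls, is the read-out. The test organism is a yeast strain with defined genetic alterations, cln2 rad14.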

[5] = NCI Yeast Anticancer Drug Screen. Data for the bub3 strain (AID 167); details: S. cerevisiae bub3 mutant strain, stronger effect = higher value
Procedure, shortened: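 Part of a panel of yeast mutants defective in DNA damage repair or cell cycle regulation. Each strain is grown with compound, and inhibition is calculated relative to solvent-treated cultures.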

[6] = NCI Yeast Anticancer Drug Screen. Data for the mlh1 rad18 strain (AID 175); details: S. cerevisiae mlh1 rad18 strain growth inhibition, stronger effect = higher value
Procedure, shortened: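 Cells of a genetically altered yeast strain, deficient in DNA damage repair, were treated with compound. Their growth was then compared with that of vehicle-treated cultures to give inhibition.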

[7] = at 5.0 µM (retest, dose inferred, filed as 0.5)
[8] = at 50.0 µM (retest, dose inferred, filed as 5.0)

SMILES | growth inhibition [1, 7] | growth inhibition [1, 8] | growth inhibition ([1]; at 50.0 µM) | growth inhibition [2, 7] | growth inhibition [2, 8] | growth inhibition ([2]; at 50.0 µM) | growth inhibition [3, 7] | growth inhibition [3, 8] | growth inhibition ([3]; at 50.0 µM) | growth inhibition [4, 7] | growth inhibition [4, 8] | growth inhibition ([4]; at 50.0 µM) | growth inhibition [5, 7] | growth inhibition [5, 8] | growth inhibition ([5]; at 50.0 µM) | growth inhibition [6, 7] | growth inhibition [6, 8] | growth inhibition ([6]; at 50.0 µM)
O=C(/C(=C\c1ccccc1)c1ccccc1)c1ccc(Br)cc1 | 7% | -9% | 10.2% | 3% | 4% | -16.2% | 4% | 5% | 24.6% | 0% | -8% | 47.1% | 1% | 9% | 11.8% | -8% | 2% | 17.4%
S=C(Nc1ccccc1)NC1CCCCCCCCC1 | -2% | 29% | 77% (active) | -8% | 42% | 54.9% | 5% | 53% | 90.6% (active) | -59% | 71% (active) | 60.7% | -5% | 27% | 30.8% | 0% | 44% | 88.7% (active)
COC(=O)c1nc(N)nc(C(=O)OC)c1C(=O)c1ccccc1 | 0% | 21% | -32.9% | 22% | -5% | -13.3% | 30% | 20% | -29.4% | -13% | 1% | 42.7% | -3% | 0% | -24.6% | -2% | -5% | 0%
O=C(Nn1c(=O)c(=O)oc2ccccc21)C(F)(F)F | 0% | 90% (active) | 94.7% (active) | 1% | 87% (active) | 69.4% | 17% | 88% (active) | 81.2% (active) | 3% | 93% (active) | 94.2% (active) | 9% | 95% (active) | 90.9% (active) | 26% | 97% (active) | 97.4% (active)
C[CH2][Ge]([CH2]C)[CH2]C.C[CH2][Ge]([Cl])[CH2]C.C[CH2][Ge][CH2]C | 19% | 96% (active) | 98% (active) | 15% | 98% (active) | 98.6% (active) | 23% | 96% (active) | 98.1% (active) | 8% | 94% (active) | 97% (active) | 17% | 96% (active) | 98.2% (active) | 12% | 95% (active) | 98.2% (active)
Oc1cc2ccccc2c2c1ccc1ccccc12 | -142% | 90% (active) | 84.5% (active) | -35% | 97% (active) | 77.8% (active) | -52% | 95% (active) | 86.7% (active) | -55% | 95% (active) | 67.8% | -55% | 94% (active) | 84% (active) | -94% | 92% (active) | 77.3% (active)
COc1cc2c(cc1OC)C(N(C)C)C(c1ccccc1)=C2Cl (configuration not stated) | 0% | 96% (active) | 91.2% (active) | -28% | 99% (active) | 93.5% (active) | 1% | 96% (active) | 92.2% (active) | 14% | 98% (active) | 91.5% (active) | 25% | 98% (active) | 90.8% (active) | 7% | 99% (active) | 90.4% (active)
COc1ccccc1C1C(Cl)C(=O)N1n1cnc2ccccc2c1=O (configuration not stated) | -12% | -12% | 83.9% (active) | -29% | 7% | 49.4% | -11% | 2% | 84.5% (active) | 15% | 16% | 62.3% | 9% | 55% | 83.2% (active) | -5% | -3% | 76.8% (active)
c1ccc([P+](c2ccccc2)(c2ccccc2)C2CCCCO2)cc1 (configuration not stated) | 17% | 74% (active) | 67.8% | -4% | 83% (active) | 83.2% (active) | 4% | 69% | 35.1% | -2% | 77% (active) | 49.5% | 5% | 77% (active) | 54% | 1% | 61% | 81.1% (active)
COc1cc(C=O)c(C=O)cc1OC | 8% | 74% (active) | 69.9% | 6% | 40% | 50.2% | 3% | 79% (active) | 52.5% | 9% | 84% (active) | 89.2% (active) | 5% | 87% (active) | 73.5% (active) | 16% | 87% (active) | 74.5% (active)
C=CCC1=C(C)C(OC(=O)/C=C/c2ccccc2Cl)CC1=O (configuration not stated) | 17% | 81% (active) | 86.2% (active) | 0% | 88% (active) | 85.1% (active) | 13% | 88% (active) | 72.2% (active) | -6% | 89% (active) | 69% | 3% | 90% (active) | 95.4% (active) | 8% | 89% (active) | 84.3% (active)
CCN(CC)CCSCCCNc1cc(C)nc2c1ccc1c2ccc2c(NCCCSCCN(CC)CC)cc(C)nc21 | 5% | 92% (active) | 97.3% (active) | 3% | 70% (active) | 97.4% (active) | -2% | 49% | 97.8% (active) | -3% | 42% | 72.5% (active) | 4% | 67% | 94.4% (active) | 8% | 94% (active) | 95.8% (active)
CC(=O)N(C)c1ccc2c(c1)Cc1ccccc1-2 | 2% | 34% | 42.6% | 1% | 21% | 27.4% | 1% | 36% | 42.7% | -2% | 16% | 14.8% | 16% | 86% (active) | 58.3% | -2% | 30% | 23.1%
CCc1scc(C)[n+]1CC(=O)c1cccc([N+](=O)[O-])c1 | -1% | 15% | -6.25% | -10% | 3% | -2.9% | 11% | 2% | -4.4% | 12% | 18% | 17.6% | 12% | 25% | 8.95% | 19% | 22% | -1.95%
O=C(OCCCC(C(=O)c1ccccc1)=P(c1ccccc1)(c1ccccc1)c1ccccc1)c1ccccc1 | 35% | 99% (active) | 84.8% (active) | 36% | 99% (active) | 36.8% | 33% | 99% (active) | 61.5% | 6% | 98% (active) | 9.75% | 14% | 99% (active) | 23.4% | 50% | 99% (active) | 54.8%
CN(C)CC1CCc2ccc3ccccc3c2C1=O (configuration not stated) | 9% | 34% | 25.9% | -13% | 27% | 31.6% | 16% | 48% | 56.4% | 6% | 29% | 7.95% | 10% | 63% | 48.8% | 29% | 65% | 15.4%
CC(C)=CCc1c2c(c3occ(-c4ccc(O)c(O)c4)c(=O)c3c1O)C=CC(C)(C)O2 | 16% | 90% (active) | 90.8% (active) | 29% | 95% (active) | 94.1% (active) | 9% | 93% (active) | 94.8% (active) | -25% | 76% (active) | 91.5% (active) | -7% | 94% (active) | 89% (active) | -2% | 90% (active) | 90.8% (active)
CC(C)Cc1ccc(C(C)/C=C2\CCC(CN3CCCCC3)C2=O)cc1 (configuration not stated) | 93% (active) | 98% (active) | 92.3% (active) | 90% (active) | 99% (active) | 94.2% (active) | 84% (active) | 98% (active) | 94.2% (active) | 80% (active) | 99% (active) | 92.7% (active) | 98% (active) | 98% (active) | 93.2% (active) | 94% (active) | 98% (active) | 89.6% (active)
O=C(O)/C=C1\c2ccccc2CCC1c1ccc2ccccc2c1 (configuration not stated) | 64% | 93% (active) | 99.7% (active) | 27% | 85% (active) | 99.7% (active) | 43% | 91% (active) | 99.8% (active) | 41% | 82% (active) | 99.3% (active) | 47% | 85% (active) | 99.8% (active) | 54% | 93% (active) | 99.5% (active)

Source: PubChem BioAssay (NCI)
